PubChem BioAssay AID1159580 (chemical genetic matrix, 2015)
“And” between values parts separate entries of the source, which are not always exact repeats. Equal entries are not always repeated. Screen size: about 5,500 compounds; about 2,000 (36%) were called active. Not shown: some 18% with an inconclusive outcome. No stated cut-off is given here; in the data, active means normalized growth mostly below about 0.91 (no sharp cut-off); inconclusive means no clear call, values can overlap the other calls; inactive means mostly above about 0.92. The list shows a part of the results.

Test: chemical genetic growth profiling, strain panel (AID 1159580);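 further: tested at 20 µM; growth read once vehicle control cultures reached saturation at 30 °C; 1 = growth at the plate median or of vehicle wells; lower values mean less growth of the strain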
Settings: S. cerevisiae deletion strains, growth OD

Measured: normalized growth

NC(=O)N1c2ccccc2C=Cc2ccccc21
inactive: locus YAL013W, strain DEP1, active compounds read low 1 | locus YAL021C, strain ccr4, active compounds read low 1.03 | locus YAL026C, strain drs2, active compounds read low 1.02 | locus YAL030W, strain snc1, active compounds read low 1.04 | locus YAL040C, strain CLN3, active compounds read low 1.01 | locus YBL061C, strain skt5, active compounds read low 1.03 | locus YBR009C, strain hhf1, active compounds read low 1.02 | locus YBR021W, strain FUR4, active compounds read low 1.03 | locus YBR023C, strain chs3, active compounds read low 1.02 | locus YBR171W, strain sec66, active compounds read low 1.03 | locus YBR229C, strain ROT2, active compounds read low 1.03 | locus YBR231C, strain swc5, active compounds read low 1.04 | locus YBR279W, strain paf1, active compounds read low 1.02 | locus YCL011C, strain gbp2, active compounds read low 1.02 | locus YCL016C, strain dcc1, active compounds read low 1.02 | locus YCL029C, strain bik1, active compounds read low 1.01 | locus YCL061C, strain MRC1, active compounds read low 1.02 | locus YCL069W, strain vba3, active compounds read low 1.03 | locus YCR088W, strain abp1, active compounds read low 1.01 | locus YDL005C, strain med2, active compounds read low 1.02 | locus YDL035C, strain GPR1, active compounds read low 1.07 | locus YDL040C, strain nat1, active compounds read low 1.03 | locus YDL074C, strain BRE1, active compounds read low 1.03 | locus YDL101C, strain DUN1, active compounds read low 1.01 | locus YDL185W, strain tfp1, active compounds read low 0.963 | locus YDL192W, strain arf1, active compounds read low 0.996 | locus YDR001C, strain nth1, active compounds read low 1.01 | locus YDR069C, strain doa4, active compounds read low 1.04 | locus YDR101C, strain arx1, active compounds read low 1.01 | locus YDR137W, strain rgp1, active compounds read low 1.07 | locus YDR159W, strain sac3, active compounds read low 1.03 | locus YDR162C, strain NBP2, active compounds read low 1.03 | locus YDR195W, strain ref2 1.06 | locus YDR297W, strain sur2, active compounds read low 1.02 | locus YDR318W, strain mcm21, active compounds read low 1.01 | locus YDR334W, strain swr1, active compounds read low 1.03 | locus YDR335W, strain msn5, active compounds read low 1.02 | locus YDR363W, strain ESC2, active compounds read low 1 | locus YDR388W, active compounds read low 1.01 | locus YDR392W, strain spt3, active compounds read low 0.984 | locus YDR502C, strain sam2, active compounds read low 0.993 | locus YEL003W, strain gim4, active compounds read low 1.02 | locus YEL037C, strain rad23, active compounds read low 1.02 | locus YEL061C, strain CIN8 (second series), active compounds read low 1.01 | locus YEL061C, strain CIN8, active compounds read low 1.01 | locus YER002W, strain NOP16, active compounds read low 1.04 | locus YER015W, strain faa2, active compounds read low 1.03 | locus YER016W, strain bim1, active compounds read low 1.02 | locus YER110C, active compounds read low 0.979 | locus YER111C, strain swi4, active compounds read low 1.03 | locus YER155C, strain BEM2 (second series), active compounds read low 1.01 | locus YER155C, strain BEM2, active compounds read low 1.01 | locus YER167W, strain BCK2, active compounds read low 1.01 | locus YFR010W, strain ubp6, active compounds read low 1.05 | locus YGL078C, strain dbp3, active compounds read low 0.991 | locus YGL086W, strain mad1, active compounds read low 1.01 | locus YGL167C, strain pmr1, active compounds read low 1.03 | locus YGL173C, strain kem1, active compounds read low 1.04 | locus YGL227W, strain vid30, active compounds read low 1.01 | locus YGL240W, strain doc1, active compounds read low 1.02 | locus YGL248W, strain PDE1, active compounds read low 1.05 | locus YGL253W, strain hxk2, active compounds read low 1.01 | locus YGR078C, strain PAC10, active compounds read low 1.02 and 1.01 | locus YGR135W, strain pre9, active compounds read low 0.99 | locus YGR252W, strain gcn5, active compounds read low 1.06 | locus YHR013C, strain ard1, active compounds read low 1.02 | locus YHR027C, strain rpn1, active compounds read low 1.02 | locus YHR030C, strain SLT2, active compounds read low 1.01 and 1 | locus YHR079C, strain IRE1 (second series), active compounds read low 0.98 | locus YHR079C, strain IRE1, active compounds read low 0.99 | locus YHR094C, strain hxt1, active compounds read low 1 | locus YHR129C, strain ARP1, active compounds read low 0.997 | locus YHR142W, strain chs7, active compounds read low 1.02 | locus YHR200W, strain rpn10, active compounds read low 0.995 | locus YIL066C, strain RNR3, active compounds read low 1.04 | locus YIL073C, strain SPO22, active compounds read low 1.05 | locus YIL125W, strain kgd1, active compounds read low 1 | locus YIR030C, strain dcg1, active compounds read low 0.976 | locus YJL092W, strain hpr5, active compounds read low 1.03 | locus YJL095W, strain BCK1 (second series), active compounds read low 1.03 | locus YJL095W, strain BCK1, active compounds read low 0.972 and 0.988 | locus YJL115W, strain asf1, active compounds read low 1.03 | locus YJL129C, strain trk1, active compounds read low 1.04 | locus YJL134W, strain LCB3, active compounds read low 1.02 | locus YJL154C, strain vps35, active compounds read low 1.01 | locus YJL164C, strain tpk1, active compounds read low 1.01 | locus YJL166W, strain qcr8, active compounds read low 1.02 | locus YJL168C, strain set2, active compounds read low 0.994 | locus YJL187C, strain SWE1 (second series), active compounds read low 1.02 | locus YJR043C, strain POL32, active compounds read low 1.09 | locus YJR066W, strain TOR1, active compounds read low 0.99 | locus YKL009W, strain mrt4, active compounds read low 0.918 | locus YKL068W, active compounds read low 1.01 | locus YKL085W, strain MDH1 (second series), active compounds read low 0.986 | locus YKL085W, strain MDH1, active compounds read low 0.986 | locus YKL160W, strain elf1, active compounds read low 1.03 | locus YKR001C, strain vps1, active compounds read low 0.989 | locus YKR026C, strain gcn3, active compounds read low 1.01 | locus YKR091W, strain srl3, active compounds read low 1.01 | locus YLL001W, strain dnm1, active compounds read low 1.02 | locus YLL026W, active compounds read low 1.03 | locus YLL041C, strain sdh2, active compounds read low 1.02 | locus YLR027C, strain aat2, active compounds read low 1.02 | locus YLR039C, strain RIC1, active compounds read low 1.09 | locus YLR058C, strain SHM2, active compounds read low 1.01 | locus YLR102C, strain apc9, active compounds read low 1.01 | locus YLR113W, strain HOG1, active compounds read low 0.972 | locus YLR221C, strain rsa3, active compounds read low 1.01 | locus YLR258W, strain gsy2, active compounds read low 1.02 | locus YLR262C, strain YPT6 (second series), active compounds read low 1.03 | locus YLR262C, strain YPT6, active compounds read low 1.1 | locus YLR268W, strain sec22, active compounds read low 0.993 | locus YLR320W, strain mms22, active compounds read low 1.03 | locus YLR330W, strain CHS5, active compounds read low 1 | locus YLR342W, strain FKS1 (second series), active compounds read low 1.12 | locus YLR342W, strain FKS1, active compounds read low 1.03 | locus YLR357W, strain rsc2, active compounds read low 1.09 | locus YLR370C, strain arc18, active compounds read low 1.02 | locus YLR371W, strain rom2, active compounds read low 0.994 | locus YLR384C, strain iki3, active compounds read low 1.02 | locus YLR418C, strain cdc73, active compounds read low 0.959 | locus YML016C, strain PPZ1, active compounds read low 1.02 | locus YML032C, strain rad52, active compounds read low 1 | locus YML120C, strain ndi1, active compounds read low 1.03 | locus YML124C, strain tub3, active compounds read low 0.998 | locus YMR058W, strain fet3, active compounds read low 1.01 | locus YMR078C, strain ctf18, active compounds read low 0.989 | locus YMR125W, strain sto1, active compounds read low 1.03 | locus YMR129W, active compounds read low 1.01 | locus YMR205C, strain PFK2, active compounds read low 1.03 | locus YMR223W, strain ubp8, active compounds read low 0.993 | locus YMR231W, strain pep5, active compounds read low 1.03 | locus YMR263W, strain SAP30, active compounds read low 1.01 | locus YMR307W, strain GAS1, active compounds read low 1.18 | locus YNL067W, strain RPL9B, active compounds read low 1.02 | locus YNL071W, strain lat1, active compounds read low 1.02 | locus YNL128W, strain TEP1, active compounds read low 1 | locus YNL175C, strain NOP13, active compounds read low 1.05 | locus YNL183C, strain NPR1, active compounds read low 0.948 | locus YNL197C, strain WHI3, active compounds read low 1.03 | locus YNL209W, strain ssb2, active compounds read low 1.02 | locus YNL224C, strain SQS1, active compounds read low 1.02 | locus YNL233W, strain BNI4, active compounds read low 0.981 | locus YNL248C, strain rpa49, active compounds read low 1.05 | locus YNL250W, strain rad50, active compounds read low 0.98 | locus YNL271C, strain bni1, active compounds read low 0.977 | locus YNL298W, strain CLA4, active compounds read low 0.976 | locus YNL307C, strain MCK1, active compounds read low 1 | locus YNL322C, strain KRE1 (second series), active compounds read low 1.03 | locus YNL322C, strain KRE1, active compounds read low 1.01 | locus YNR049C, strain mso1, active compounds read low 1.03 | locus YNR052C, strain pop2, active compounds read low 0.994 | locus YOL006C, strain TOP1, active compounds read low 1.02 | locus YOL012C, strain htz1 1.53 | locus YOL147C, strain pex11, active compounds read low 0.998 | locus YOR001W, strain rrp6, active compounds read low 1.04 | locus YOR061W, strain CKA2, active compounds read low 1.01 | locus YOR069W, strain VPS5, active compounds read low 1.04 | locus YOR070C, strain gyp1, active compounds read low 1.03 | locus YOR080W, strain dia2, active compounds read low 1.04 | locus YOR083W, strain WHI5 (second series), active compounds read low 0.999 | locus YOR083W, strain WHI5, active compounds read low 1.03 | locus YOR106W, strain vam3, active compounds read low 1.04 | locus YOR136W, strain idh2, active compounds read low 0.997 | locus YOR144C, strain elg1, active compounds read low 1 | locus YOR184W, strain ser1, active compounds read low 0.981 | locus YOR231W, strain MKK1, active compounds read low 1 | locus YOR265W, strain rbl2, active compounds read low 1.03 | locus YOR270C, strain vph1, active compounds read low 1.1 | locus YOR290C, strain snf2, active compounds read low 1.01 | locus YOR316C, strain cot1, active compounds read low 0.998 | locus YPL051W, strain arl3, active compounds read low 1.03 | locus YPL055C, strain LGE1, active compounds read low 1.01 | locus YPL078C, strain atp4, active compounds read low 1.02 | locus YPL106C, strain sse1, active compounds read low 1.05 | locus YPL240C, strain hsp82, active compounds read low 1.02 | locus YPL241C, strain CIN2, active compounds read low 1.02 and 1.01 | locus YPL256C, strain CLN2, active compounds read low 1 | locus YPR119W, strain clb2, active compounds read low 0.996 | locus YPR141C, strain kar3, active compounds read low 0.992 | locus YPR163C, strain tif3, active compounds read low 1 | locus YPR167C, strain met16, active compounds read low 0.991 | strain wtn01, active compounds read low 1.01
